Screen size: about 63,000 compounds; about 30 (0.05%) were called active. No rule for the calls is given here. These entries were drawn from the full list.
Biological target: G protein-activated inward rectifier potassium channel 2 (Homo sapiens) (UniProt P48051)
Assay: activators of human GIRK2 potassium channels (AID 1259325)
Details: HEK293-GIRK2 thallium flux, Thallos fluorescence, MPD

Sequence of G protein-activated inward rectifier potassium channel 2 (Homo sapiens) (P48051 whole entry, looked up): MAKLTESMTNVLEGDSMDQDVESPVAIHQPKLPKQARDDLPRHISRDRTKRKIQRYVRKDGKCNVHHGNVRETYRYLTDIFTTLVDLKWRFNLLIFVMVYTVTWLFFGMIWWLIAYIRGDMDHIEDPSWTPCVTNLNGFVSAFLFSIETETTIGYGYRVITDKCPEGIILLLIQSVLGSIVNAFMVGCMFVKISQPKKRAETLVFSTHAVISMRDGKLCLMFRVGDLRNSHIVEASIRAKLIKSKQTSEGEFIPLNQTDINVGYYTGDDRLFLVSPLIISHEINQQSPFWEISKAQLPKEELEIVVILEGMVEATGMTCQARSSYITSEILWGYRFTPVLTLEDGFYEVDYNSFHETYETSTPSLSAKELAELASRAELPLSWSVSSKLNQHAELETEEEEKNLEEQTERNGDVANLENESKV

outcome, inactive:
Cc1cc(NC(=O)c2ccc([N+](=O)[O-])o2)n(-c2nc3c(F)cccc3s2)n1
O=C(Cc1csc(Nc2ccc(OC(F)(F)F)cc2)n1)NCc1ccncc1
COC(=O)c1ccccc1NS(=O)(=O)c1ccc(N2C(=O)CCC2=O)cc1
Cc1cc(C(=O)Nc2nc3c(C)ccc(Cl)c3s2)on1
COc1ccc(CC(=O)NC2CC(O)C(CO)C2)cc1OC (stereo not drawn)
Cc1cc(C)c(C)c(S(=O)(=O)N2CCC(S(C)(=O)=O)C2)c1C (stereo not drawn)
O=C(OC1CN(c2nc3c(Cl)cccc3s2)C1)c1ccc(=O)[nH]n1
O=C(c1ccc(OC(F)(F)F)cc1)N1CCC(CSC2=NCCS2)CC1
COc1ccc(-c2csc(Cc3nc(-c4ccc(C(F)(F)F)cc4)no3)n2)cc1OC
COc1cc(C2c3c(oc4ccc(C)cc4c3=O)C(=O)N2CCO)cc(OC)c1OC (stereo not drawn)
Cc1oc2cc(OC(=O)N3CCOCC3)ccc2c(=O)c1-c1ccc(Br)cc1
O=C(CSc1nc2ccccc2o1)N1CCN(c2cc(N3CCCCC3)ncn2)CC1
O=C(Nn1cnc2c(cnn2-c2ccccc2)c1=O)c1ccc(Cl)cc1Cl
O=C1/C(=C/c2cc(Br)cc3c2OCOC3)Oc2cc(OC(=O)N3CCOCC3)ccc21
Cc1ccc(Nc2c(C(=O)N3CCOCC3)cnc3ccccc23)cc1C
COc1ccc(NC(=O)CCc2csc(NC(=O)c3ccc[nH]c3=O)n2)cc1Cl
COCCCn1c(C(=O)Nc2cccc(C)c2C)cc2c(=O)n(C)c(=O)n(C)c21
COc1ccc(C2C(C(=O)Nc3ccccc3)=C(C)Nc3nc(C)nn32)cc1OC (stereo not drawn)
COc1ccccc1OCC#CCNC(=O)CSc1nc2ccccc2s1
CCOc1ccccc1C(=O)Nc1ccc(C)c(N2CCCC2=O)c1
COC(=O)c1ccc(S(=O)(=O)NCCC(O)c2cc(C)oc2C)cc1 (stereo not drawn)
Cc1nnsc1C(=O)NCC1CCN(C(=O)c2ccoc2)CC1
CCC1CCCCN1C(=O)c1cnc2nc(C)ccc2c1Nc1ccc(S(C)(=O)=O)cc1 (stereo not drawn)
COc1ccc(NC(=O)c2cn(Cc3ccc(NC(=O)c4ccccc4F)cc3)cn2)cc1
CS(=O)(=O)N1CCc2nc(NC(=O)/C=C/c3ccccc3Cl)sc2C1
C=C1C(=O)O[C@H](CCCCCCCC)C1C(=O)O (stereo partly drawn)
COc1cc(CN2CC(c3nc4ccc(C)cc4[nH]3)C2)cc(OC)c1
COc1ccc(C(O)=C2C(=O)C(=O)N(c3cc(C)on3)C2c2ccc(C)cc2)cc1OC (stereo not drawn)
